Experimental data as given in the supplement of paper PMC10849652.
About 7,900 targets were measured; listed, in parts, are those with a hit and a random draw of the rest. About 0.6% of all pairs of compound and target were hits.

target: AAGAB (UniProt Q6PD74); assay: log2 fold change, soluble protein after heating vs DMSO (PISA); higher = thermal stabilisation; K562 cells, 10 uM, 30 min; active = over 0.2 and 3.5 SD of the protein, either way, in both replicates (recomputed)
Procedure, shortened: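 K562 cells at 2×10^6 cells/mL were treated for 30 min with 10 μM compound, and aliquots were heated for 3 min over 48°C-58°C before pooling. Extraction used PBS with 0.5% NP-40 at 4°C, and soluble protein was the supernatant after 21,000xg for 90 min, measured by TMTpro 16plex LC-MS/MS with channel sums equalised. Thermal stability values, relative to control samples and from duplicates, are log2 fold changes.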

Sequence of AAGAB (Q6PD74 whole entry, looked up): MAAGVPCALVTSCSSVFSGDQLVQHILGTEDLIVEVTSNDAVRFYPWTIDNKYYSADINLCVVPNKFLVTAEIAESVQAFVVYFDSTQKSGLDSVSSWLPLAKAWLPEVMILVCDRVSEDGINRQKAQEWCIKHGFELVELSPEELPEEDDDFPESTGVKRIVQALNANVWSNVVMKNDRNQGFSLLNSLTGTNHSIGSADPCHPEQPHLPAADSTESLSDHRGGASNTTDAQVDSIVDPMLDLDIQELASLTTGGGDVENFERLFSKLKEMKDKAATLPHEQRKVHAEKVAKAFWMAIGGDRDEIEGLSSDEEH

log2 fold change, inactive:
CN1CCN(c2nc(C3=C(c4c[nH]c5ccccc45)C(=O)NC3=O)c3ccccc3n2)CC1 [sotrastaurin] 0.007
Cc1ccc(NC(=O)c2cccc(N(C)C)c2)cc1NC(=O)c1ccc(O)cc1 -0.063
CC(C)(O)CC(=O)NCCn1ccc2ncnc(Nc3ccc(Oc4cccc(C(F)(F)F)c4)c(Cl)c3)c21 -0.146
CC[C@@H]1C(=O)N(C)c2cnc(Nc3ccc(C(=O)NC4CCN(C)CC4)cc3OC)nc2N1C1CCCC1 -0.106
O=C1NC(=O)C(c2cnc3ccccn23)=C1c1cn2c3c(cc(F)cc13)CN(C(=O)N1CCCCC1)CC2 -0.109
CCCc1cc(C)[nH]c(=O)c1CNC(=O)c1cc(-c2ccnc(N3CCN(C)CC3)c2)cc2c1cnn2C(C)C -0.02
CN1CC[C@H](c2c(O)cc(O)c3c(=O)cc(-c4ccccc4Cl)oc23)[C@H](O)C1 [alvocidib] 0.008
Cc1cc(Nc2cc(N3CCN(C)CC3)nc(Sc3ccc(NC(=O)C4CC4)cc3)n2)n[nH]1 [tozasertib] 0.029
CNC(=O)c1ccccc1Nc1nc(Nc2ccc(N3CCOCC3)cc2OC)ncc1Cl 0.112
Cn1cc(-c2ccc3nnc(C(F)(F)c4ccc5ncccc5c4)n3n2)cn1 -0.121
C[C@@H](Oc1cc(-c2cnn(C3CCNCC3)c2)cnc1N)c1c(Cl)ccc(F)c1Cl [crizotinib] -0.134
COc1cc(C(=O)O)ccc1NC(=O)[C@@H]1N[C@@H](CC(C)(C)C)[C@](C#N)(c2ccc(Cl)cc2F)[C@H]1c1cccc(Cl)c1F [idasanutlin] -0.053
CN(C)CC(=O)Nc1ccc2[nH]c(=O)c3ccccc3c2c1 0.021
Cc1ccc2c(=O)c3ccccc3n(CCCN)c2c1C -0.003
COc1cccc2cc(-c3nc([C@H]4CC[C@H](C(=O)O)CC4)n4ncnc(N)c34)[nH]c12 -0.045
c1cc(OCCN2CCCCC2)cc(-c2n[nH]c3ccc(-c4nnc[nH]4)cc23)c1 -0.158
CCN(CCCOc1ccc2c(Nc3cc(CC(=O)Nc4cccc(F)c4)[nH]n3)ncnc2c1)CCOP(=O)(O)O [barasertib] 0.068
Nc1ccccc1NC(=O)c1ccc(CNC(=O)OCc2cccnc2)cc1 [entinostat] 0.004
O=C1NC(=O)/C(=C\c2ccc3nccnc3c2)S1 0.027
CC(C)N(C[C@H]1O[C@@H](n2cnc3c(N)ncnc32)[C@H](O)[C@@H]1O)[C@H]1C[C@@H](CCc2nc3cc(C(C)(C)C)ccc3[nH]2)C1 [pinometostat] 0.147
COc1ccc(Cn2ccc3ccc(C(=O)NO)cc32)cc1 -0.017
NC1(c2ccc(-c3nc4ccn5c(=O)[nH]nc5c4cc3-c3ccccc3)cc2)CCC1 -0.174
Cc1nc(Nc2n[nH]c3c2CN(C(=O)N[C@H](CN(C)C)c2ccccc2)C3(C)C)c2sccc2n1 -0.109
Cc1cccc(CC(=O)N2CCc3c2ccc(-c2cn(C)c4ncnc(N)c24)c3F)n1 0.016
C=CC(=O)N1CCC[C@@H](n2nc(-c3ccc(Oc4ccccc4)cc3)c3c(N)ncnc32)C1 [ibrutinib] 0.026
Cc1cc(SCc2sc(-c3ccc(C(F)(F)F)cc3)nc2C)ccc1OCC(=O)O 0.051
Cc1ccc(NC(=O)c2cccc(C(C)(C)C#N)c2)cc1Nc1ccc2ncn(C)c(=O)c2c1 -0.153
O=C(O)c1ccc2c(c1)nc(Nc1cccc(Cl)c1)c1ccncc12 [silmitasertib] 0.071
NCC(=O)Nc1ccc(-n2nc(C(F)(F)F)cc2-c2ccc3c(ccc4ccccc43)c2)cc1 -0.011
CNc1nc(-c2ccc3c(N)n[nH]c3c2)cc(N2C[C@@H](C(=O)NC3CCCCC3)CC[C@H]2C)n1 -0.084
